PubChem BioAssay (EPA / NIEHS)
Records with an inconclusive call do not appear. Activity calls are given as the source filed them. The calls were made as follows, unless noted: active = hit-call score of the fitted dose curve at least 0.9, where 1 is the maximum; inactive = score below 0.9.

Tests used:
[1] = target: Retinoic acid receptor RXR-alpha (Homo sapiens) (UniProt P19793); experiment: ATG_RXRa_TRANS: Attagene TRANS-FACTORIAL HepG2 Assay for human Retinoid X Receptor alpha (RXRa) (AID 2283012; active = hit-call score of the fitted dose curve at least 0.9, where 1 is the maximum)
Sequence of Retinoic acid receptor RXR-alpha (Homo sapiens) (P19793 whole entry, looked up, the tested form may be a part): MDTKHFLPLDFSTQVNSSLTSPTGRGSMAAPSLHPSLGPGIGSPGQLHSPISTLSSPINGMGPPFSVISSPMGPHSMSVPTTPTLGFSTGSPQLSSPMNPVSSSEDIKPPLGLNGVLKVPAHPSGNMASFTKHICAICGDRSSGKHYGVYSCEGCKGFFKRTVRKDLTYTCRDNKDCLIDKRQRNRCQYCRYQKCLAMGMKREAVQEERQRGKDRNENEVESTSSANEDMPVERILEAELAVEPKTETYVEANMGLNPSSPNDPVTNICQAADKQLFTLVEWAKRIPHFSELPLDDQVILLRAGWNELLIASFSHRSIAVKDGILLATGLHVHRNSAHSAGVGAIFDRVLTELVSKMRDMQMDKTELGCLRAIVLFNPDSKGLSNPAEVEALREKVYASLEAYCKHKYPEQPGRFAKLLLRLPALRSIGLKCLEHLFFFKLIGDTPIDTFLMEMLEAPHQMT
Method in brief: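 HepG2 cells transiently transfected with multiplexed GAL4-UAS reporter units and chimeric NR-GAL4 fusions, dosed 24 h. Reporter mRNA measured by RT-PCR, FAM labelling, HpaI digestion and capillary electrophoresis; gain-of-signal fitted relative to DMSO baseline.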

[2] = target: human Retinoid X Receptor beta (RXRb), RXRB (gene 6257) (UniProt P28702); experiment: ATG_RXRb_TRANS: Attagene TRANS-FACTORIAL HepG2 Assay for human Retinoid X Receptor beta (RXRb) (AID 2283013; active = hit-call score of the fitted dose curve at least 0.9, where 1 is the maximum)
Sequence of human Retinoid X Receptor beta (RXRb), RXRB (gene 6257) (P28702 whole entry, looked up, the tested form may be a part): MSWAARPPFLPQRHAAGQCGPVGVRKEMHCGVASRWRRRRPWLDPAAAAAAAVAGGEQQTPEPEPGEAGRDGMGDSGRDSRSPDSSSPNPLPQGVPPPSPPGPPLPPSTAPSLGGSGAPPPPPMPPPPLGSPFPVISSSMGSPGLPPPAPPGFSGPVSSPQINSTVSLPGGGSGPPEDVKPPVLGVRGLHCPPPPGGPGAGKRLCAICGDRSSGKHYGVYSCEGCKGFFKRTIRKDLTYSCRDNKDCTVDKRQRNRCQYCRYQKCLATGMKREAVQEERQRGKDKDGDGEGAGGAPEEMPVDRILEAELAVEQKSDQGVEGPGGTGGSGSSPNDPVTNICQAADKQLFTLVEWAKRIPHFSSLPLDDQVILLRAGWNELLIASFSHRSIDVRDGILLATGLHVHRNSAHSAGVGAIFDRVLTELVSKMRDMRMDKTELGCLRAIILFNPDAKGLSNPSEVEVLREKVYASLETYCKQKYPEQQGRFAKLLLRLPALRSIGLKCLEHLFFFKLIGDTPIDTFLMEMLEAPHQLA
Method in brief: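 HepG2 cells transiently transfected with multiplexed reporter units driven by GAL4-UAS and exogenous chimeric NR-Gal4 proteins; treated 24 h. Reporter mRNA measured by RT-PCR, 6-FAM labelling and capillary electrophoresis; gain-of-signal fitted versus DMSO baseline.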

[3] = target: human Thyroid Receptor alpha (THRa1), THRA (gene 7067) (UniProt P10827); experiment: ATG_THRa1_TRANS: Attagene TRANS-FACTORIAL HepG2 Assay for human Thyroid Receptor alpha (THRa1) (AID 2283014; active = hit-call score of the fitted dose curve at least 0.9, where 1 is the maximum)
Sequence of human Thyroid Receptor alpha (THRa1), THRA (gene 7067) (P10827 whole entry, looked up, the tested form may be a part): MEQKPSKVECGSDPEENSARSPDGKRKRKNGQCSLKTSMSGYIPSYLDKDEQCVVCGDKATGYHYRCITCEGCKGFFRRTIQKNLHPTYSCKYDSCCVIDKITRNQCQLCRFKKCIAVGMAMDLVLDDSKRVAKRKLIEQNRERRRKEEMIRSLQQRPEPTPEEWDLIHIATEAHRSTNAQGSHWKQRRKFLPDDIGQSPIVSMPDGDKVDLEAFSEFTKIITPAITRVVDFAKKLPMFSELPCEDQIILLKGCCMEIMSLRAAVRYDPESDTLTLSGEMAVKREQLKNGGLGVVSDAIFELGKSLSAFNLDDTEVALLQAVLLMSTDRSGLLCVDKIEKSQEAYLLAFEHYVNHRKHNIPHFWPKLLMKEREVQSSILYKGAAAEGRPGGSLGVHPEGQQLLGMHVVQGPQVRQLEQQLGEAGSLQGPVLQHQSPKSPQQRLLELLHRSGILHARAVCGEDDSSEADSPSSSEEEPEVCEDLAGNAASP
Method in brief: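 First, HepG2 cells receive multiple GAL4-UAS reporter units and the chimeric receptor. They are then dosed for 24 h, after which RNA is reverse-transcribed, amplified, labelled, HpaI-cut and sized by capillary electrophoresis; gain relative to DMSO is scored.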

[4] = read-out: E-selectin (Homo sapiens) (UniProt P16581); experiment: BSK_3C_Eselectin: BioMAP Diversity Plus: 3C Assay for Eselectin Biomarker Activity (AID 2283015); settings: primary human endothelial cells (HUVEC); actives raise or lower the signal;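 as to outcome: cell surface E-selectin protein quantified by ELISA 24 h after dosing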
Method in brief: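 Human vascular endothelium from umbilical vein is exposed to test chemicals for 24 h. E-selectin levels are read by ELISA and compared with DMSO controls.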

[5] = read-out: Interleukin-1 alpha (IL1a), IL1A (gene 3552); experiment: BSK_BE3C_IL1a: BioMAP Diversity Plus: BE3C Assay for Interleukin-1 alpha (IL1a) Biomarker Activity (AID 2283016); settings: primary human bronchial epithelial cells; actives raise or lower the signal
Method in brief: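 Human primary bronchial epithelial cells (BE3C system) were dosed with compound and IL-1a measured by ELISA 24 h later. Activity was fitted bidirectionally against DMSO baseline; cytotoxicity was tracked in parallel cultures by SRB total-protein staining.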

[6] = read-out: Monocyte Chemoattractant Protein-1 (MCP1), CCL2 (gene 6347); experiment: BSK_3C_MCP1: BioMAP Diversity Plus: 3C Assay for Monocyte Chemoattractant Protein-1 (MCP1) Biomarker Activity (AID 2283017); settings: primary human endothelial cells (HUVEC); actives raise or lower the signal
Method in brief: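 Endothelial cells from human umbilical vein are dosed with chemical, cultured 24 h, then assayed for MCP-1 by ELISA; both increases and decreases are modelled against DMSO controls.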

[7] = read-out: Monocyte Chemoattractant Protein-1 (MCP1), CCL2 (gene 6347); experiment: BSK_4H_MCP1: BioMAP Diversity Plus: 4H Assay for Monocyte Chemoattractant Protein-1 (MCP1) Biomarker Activity (AID 2283018); settings: primary human endothelial cells (HUVEC); actives raise or lower the signal
Method in brief: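 Human umbilical vein endothelial cells (4H system) dosed with chemical; MCP-1 measured by ELISA 24 h after dosing. Bidirectional curve fitting against DMSO negative control as baseline; parallel SRB total-protein staining tracks overt cytotoxicity.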

[8] = read-out: Interleukin-8 (IL8), CXCL8 (gene 3576); experiment: BSK_3C_IL8: BioMAP Diversity Plus: 3C Assay for Interleukin-8 (IL8) Biomarker Activity (AID 2283020); settings: primary human endothelial cells (HUVEC); actives raise or lower the signal
Method in brief: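 Primary human umbilical vein endothelial cells (3C system) were exposed to test chemical for 24 h, then IL-8 was quantified by ELISA. Responses were fitted bidirectionally against DMSO vehicle as baseline.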

[9] = read-out: Monokine induced gamma interferon (MIG), CXCL9 (gene 4283); experiment: BSK_3C_MIG: BioMAP Diversity Plus: 3C Assay for Monokine induced gamma interferon (MIG) Biomarker Activity (AID 2283021); settings: primary human endothelial cells (HUVEC); actives raise or lower the signal
Method in brief: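 Primary human umbilical vein endothelial cells in the 3C system were exposed to chemical for 24 h, after which MIG was quantified by ELISA. Activity was fitted bidirectionally against DMSO as negative control and baseline.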

[10] = target: human Vitamin D Receptor (VDR), VDR (gene 7421) (UniProt P11473); experiment: ATG_VDR_TRANS: Attagene TRANS-FACTORIAL HepG2 Assay for human Vitamin D Receptor (VDR) (AID 2283022; active = hit-call score of the fitted dose curve at least 0.9, where 1 is the maximum)
Sequence of human Vitamin D Receptor (VDR), VDR (gene 7421) (P11473 whole entry, looked up, the tested form may be a part): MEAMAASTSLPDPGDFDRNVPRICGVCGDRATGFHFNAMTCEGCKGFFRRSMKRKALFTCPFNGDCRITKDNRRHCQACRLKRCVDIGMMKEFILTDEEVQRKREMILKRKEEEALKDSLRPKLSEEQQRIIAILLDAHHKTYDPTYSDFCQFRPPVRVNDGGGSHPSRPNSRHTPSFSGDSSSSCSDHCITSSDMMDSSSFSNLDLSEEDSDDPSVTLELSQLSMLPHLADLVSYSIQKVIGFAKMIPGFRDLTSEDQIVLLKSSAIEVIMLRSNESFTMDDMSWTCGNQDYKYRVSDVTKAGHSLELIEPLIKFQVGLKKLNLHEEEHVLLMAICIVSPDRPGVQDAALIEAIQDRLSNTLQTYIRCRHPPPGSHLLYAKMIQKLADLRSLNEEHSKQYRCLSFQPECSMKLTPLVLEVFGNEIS
Method in brief: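 Fluorescence of labelled reporter cDNA fragments, resolved by capillary electrophoresis, gives mRNA induction after 24 h treatment of HepG2 cells carrying transfected Gal4-fusion reporter units. Activity is fitted in the positive direction with DMSO as baseline.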

[11] = BSK_3C_SRB: Viability Assessment in the BioMAP Diversity Plus: 3C Assay (AID 2283023); settings: primary human endothelial cells (HUVEC);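 also: fitted both ways against DMSO so a hit may be signal rise or drop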
Method in brief: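 Cells were dosed with chemical, cultured 24 h, fixed with 10% TCA, stained with 0.1% SRB and read at 560 nm. Human umbilical vein endothelium was used; DMSO served as negative control and baseline.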

[12] = read-out: Matrix Metallopeptidase 1 (MMP1), MMP1 (gene 4312); experiment: BSK_BE3C_MMP1: BioMAP Diversity Plus: BE3C Assay for Matrix Metallopeptidase 1 (MMP1) Biomarker Activity (AID 2283024); settings: primary human bronchial epithelial cells; actives raise or lower the signal
Method in brief: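 Primary human bronchial epithelial cells were dosed with test chemicals, and MMP1 levels were measured by ELISA 24 h later. Data were fitted bidirectionally against DMSO as the negative control and activity baseline.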

[13] = BSK_3C_Vis: BioMAP Diversity Plus: 3C Assay for Morphology Visualization (AID 2283025); settings: primary human endothelial cells (HUVEC);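 also: fitted both ways so gain or loss versus DMSO counts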
Method in brief: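 Human umbilical vein endothelial cells in the 3C system were imaged by light microscopy 24 h after chemical dosing to record cell morphology. Activity was fitted bidirectionally against DMSO as negative control and baseline; the endpoint serves as a background control.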

[14] = read-out: Pselectin, SELP (gene 6403); experiment: BSK_4H_Pselectin: BioMAP Diversity Plus: 4H Assay for Pselectin Biomarker Activity (AID 2283026); settings: primary human endothelial cells (HUVEC); actives raise or lower the signal
Method in brief: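 Primary human umbilical vein endothelial cells were exposed to test chemical for 24 h, then cell-surface P-selectin was quantified by ELISA. Activity was fitted bidirectionally against DMSO as negative control and baseline.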

[15] = BSK_4H_SRB: Viability Assessment in the BioMAP Diversity Plus: 4H Assay (AID 2283027); settings: primary human endothelial cells (HUVEC);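 also: cells exposed to compound for 24 h before staining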
Method in brief: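 Human umbilical vein endothelial cells, 24 h after chemical dosing; total protein measured by 0.1% sulforhodamine B staining after 10% TCA fixation, read at 560 nm. Bidirectional fitting against DMSO.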

[16] = BSK_BE3C_SRB: Viability Assessment in the BioMAP Diversity Plus: BE3C Assay (AID 2283028); settings: primary human bronchial epithelial cells
Method in brief: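 Overt cytotoxicity was assessed as total protein in confluent human primary bronchial epithelial cultures 24 h after chemical addition, using 0.1% sulforhodamine B staining read at 560 nm.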

[17] = read-out: Thrombomodulin, THBD (gene 7056); experiment: BSK_3C_Thrombomodulin: BioMAP Diversity Plus: 3C Assay for Thrombomodulin Biomarker Activity (AID 2283029); settings: primary human endothelial cells (HUVEC); actives raise or lower the signal
Method in brief: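 Primary human umbilical vein endothelial cells (3C system) were exposed to chemical for 24 h, then thrombomodulin levels were measured by ELISA. Activity was fitted bidirectionally against the DMSO negative control as baseline.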

[18] = read-out: Human Leukocyte Antigen - DR isotype (HLADR), HLA-DRA (gene 3122); experiment: BSK_3C_HLADR: BioMAP Diversity Plus: 3C Assay for Human Leukocyte Antigen - DR isotype (HLADR) Biomarker Activity (AID 2283019); settings: primary human endothelial cells (HUVEC); actives raise or lower the signal;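 also: ELISA of cell-surface HLA-DR on HUVEC 24 h after dosing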
Method in brief: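 Endothelial cells from human umbilical vein are treated with test chemical; after 24 h, HLA-DR levels are measured by ELISA. Data are fitted in both directions using DMSO as the baseline.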

[19] = target: human RAR-related Orphan Receptor gamma (RORg), RORC (gene 6097) (UniProt P51449); experiment: ATG_RORg_TRANS: Attagene TRANS-FACTORIAL HepG2 Assay for human RAR-related Orphan Receptor gamma (RORg) (AID 2283011; active = hit-call score of the fitted dose curve at least 0.9, where 1 is the maximum)
Sequence of human RAR-related Orphan Receptor gamma (RORg), RORC (gene 6097) (P51449 whole entry, looked up, the tested form may be a part): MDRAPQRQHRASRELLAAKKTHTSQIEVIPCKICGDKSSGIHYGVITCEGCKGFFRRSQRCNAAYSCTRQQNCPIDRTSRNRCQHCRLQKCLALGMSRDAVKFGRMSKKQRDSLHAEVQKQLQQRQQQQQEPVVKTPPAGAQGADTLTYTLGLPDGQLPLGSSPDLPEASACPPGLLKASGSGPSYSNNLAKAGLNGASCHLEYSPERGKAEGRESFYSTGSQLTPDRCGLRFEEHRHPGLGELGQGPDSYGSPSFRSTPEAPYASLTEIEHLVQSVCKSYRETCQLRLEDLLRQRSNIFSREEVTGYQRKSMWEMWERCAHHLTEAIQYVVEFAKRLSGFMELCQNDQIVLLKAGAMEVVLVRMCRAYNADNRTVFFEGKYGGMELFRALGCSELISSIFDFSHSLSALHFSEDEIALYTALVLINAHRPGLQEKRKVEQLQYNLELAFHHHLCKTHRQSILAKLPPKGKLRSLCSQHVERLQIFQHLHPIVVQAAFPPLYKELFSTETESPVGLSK
Method in brief: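 Activity is scored as increase in GAL4-UAS reporter mRNA over DMSO, detected by fluorescent RT-PCR and capillary electrophoresis in HepG2 cells transiently expressing a RORg-Gal4 chimera, 24 h after dosing.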

Sequence of E-selectin (Homo sapiens) (P16581 whole entry, looked up): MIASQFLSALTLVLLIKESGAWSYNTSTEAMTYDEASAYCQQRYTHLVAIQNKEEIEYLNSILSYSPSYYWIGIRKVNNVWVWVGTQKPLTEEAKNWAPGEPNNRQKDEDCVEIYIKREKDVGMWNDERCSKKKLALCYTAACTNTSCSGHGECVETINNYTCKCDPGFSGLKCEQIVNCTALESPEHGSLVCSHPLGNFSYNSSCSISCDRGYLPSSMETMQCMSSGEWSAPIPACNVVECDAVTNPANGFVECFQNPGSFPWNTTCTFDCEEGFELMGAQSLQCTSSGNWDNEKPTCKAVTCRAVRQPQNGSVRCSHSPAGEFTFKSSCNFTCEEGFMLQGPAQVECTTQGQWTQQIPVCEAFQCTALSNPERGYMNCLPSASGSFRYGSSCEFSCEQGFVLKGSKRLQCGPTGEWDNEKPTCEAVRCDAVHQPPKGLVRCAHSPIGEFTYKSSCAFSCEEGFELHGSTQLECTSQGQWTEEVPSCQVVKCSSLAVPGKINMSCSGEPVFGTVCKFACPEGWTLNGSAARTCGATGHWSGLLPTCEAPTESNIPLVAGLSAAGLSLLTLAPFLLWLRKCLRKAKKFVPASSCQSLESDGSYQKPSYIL

## CC1=NNC(=O)N(/N=C/c2cccnc2)C1
[1]
  outcome: inactive
[2]
  outcome: inactive
[3]
  outcome: inactive
[4]
  outcome: inactive
[5]
  outcome: inactive
[6]
  outcome: inactive
[7]
  outcome: inactive
[8]
  outcome: inactive
[9]
  outcome: inactive
[10]
  outcome: inactive
[11]
  outcome: inactive
[12]
  outcome: inactive
[13]
  outcome: inactive
[14]
  outcome: inactive
[15]
  outcome: inactive
[16]
  outcome: inactive
[17]
  outcome: inactive

## C[Si](Cn1cncn1)(c1ccc(F)cc1)c1ccc(F)cc1
[1]
  outcome: inactive
[2]
  outcome: inactive
[4]
  outcome: inactive
[5]
  outcome: inactive
[6]
  outcome: inactive
[7]
  outcome: inactive
[8]
  outcome: inactive
[9]
  outcome: inactive
[10]
  outcome: inactive
[11]
  AC50: 17.9 µM (active)
[12]
  outcome: inactive
[13]
  AC50: 39 µM (active)
[14]
  outcome: inactive
[15]
  outcome: inactive
[16]
  outcome: inactive
[17]
  outcome: inactive

## CN(C)C(=O)Nc1cccc(C(F)(F)F)c1
[1]
  outcome: inactive
[4]
  outcome: inactive
[5]
  outcome: inactive
[6]
  outcome: inactive
[7]
  outcome: inactive
[18]
  outcome: inactive
[8]
  outcome: inactive
[9]
  outcome: inactive
[11]
  outcome: inactive
[12]
  outcome: inactive
[13]
  AC50: 39 µM (active)
[14]
  outcome: inactive
[15]
  outcome: inactive
[16]
  outcome: inactive
[17]
  outcome: inactive

## COc1cccc(C(=O)NN(C(=O)c2cc(C)cc(C)c2)C(C)(C)C)c1C
[4]
  outcome: inactive
[5]
  outcome: inactive
[6]
  outcome: inactive
[7]
  outcome: inactive
[8]
  outcome: inactive
[9]
  outcome: inactive
[11]
  outcome: inactive
[12]
  outcome: inactive
[13]
  AC50: 39 µM (active)
[14]
  outcome: inactive
[15]
  outcome: inactive
[16]
  outcome: inactive
[17]
  outcome: inactive

## COc1ccc(C(=CC(=O)N2CCOCC2)c2ccc(Cl)cc2)cc1OC
[1]
  outcome: inactive
[2]
  outcome: inactive
[3]
  outcome: inactive
[4]
  AC50: 10.2 µM (active)
[5]
  outcome: inactive
[6]
  AC50: 6.59 µM (active)
[7]
  outcome: inactive
[8]
  outcome: inactive
[9]
  outcome: inactive
[10]
  outcome: inactive
[11]
  outcome: inactive
[12]
  outcome: inactive
[13]
  outcome: inactive
[14]
  outcome: inactive
[15]
  outcome: inactive
[16]
  outcome: inactive
[17]
  AC50: 3.36 µM (active)

## CCOP(=O)(OCC)Oc1cc(C)nc(C(C)C)n1
[19]
  outcome: inactive
[4]
  outcome: inactive
[5]
  outcome: inactive
[6]
  outcome: inactive
[7]
  outcome: inactive
[8]
  outcome: inactive
[9]
  outcome: inactive
[11]
  outcome: inactive
[12]
  outcome: inactive
[13]
  AC50: 39 µM (active)
[14]
  outcome: inactive
[15]
  outcome: inactive
[16]
  outcome: inactive
[17]
  outcome: inactive
